# High-throughput results as filed in PubChem BioAssay.
# The list is not random: actives were taken first. Their share in the collection is about 3.9%.
# GALK inh – qHTS Assay for Inhibitors of Human Galactokinase (GALK); P51570; Purified GALK, Kinase-Glo residual ATP luminescence; Potency, µM (highest dose often 57.5 µM), for inactives: top-dose activity change, negative = inhibition, usual class: inhibitors; actives 0.007% (n = 270,000); also: potency is read from the fitted curve at half-maximal effect; % is scaled to controls: 0 for no effect and ±100 for the full control effect
#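 ATP-depletion format; final 35 uM ATP, 100 uM D-galactose, 5 nM enzyme; pH 8.0 HEPES/Mg2+ buffer; 60 min RT; luminescence read 10 min after detection reagent.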
# USP2a block – qHTS Assay for Inhibitors of Ubiquitin-specific Protease USP2a Using CHOP2 as the Reporter; USP2 core, Ub-CHOP2 coupled fluorogenic reporter, 485/531; Potency, µM (doses to about 38.3 µM), without a hit: at the top dose activity change, negative = inhibition, most hits filed as inhibitors; actives 0.01% (n = 330,000); AID 463254, 2010;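 also: potency is read from the fitted curve at half-maximal effect; plate controls were DMSO wells for no effect and full inhibition by NEM control for full effect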
#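 USP2 core (10nM final) preincubated 30min RT with compound in 20mM Tris-HCl pH 8.0, 2mM CaCl2, 2mM beta-mercaptoethanol, 0.05% CHAPS; 25nM Ub-CHOP2 plus 25nM reporter substrate added, fluorescence (Ex485/Em531) read after 60min.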
# D1 potentiator – Potentiators of Human D1 Dopamine Receptor: qHTS; D(1A) dopamine receptor (Homo sapiens), P21728; HEK293 TREx D1 cells, calcium flux, dopamine EC20 potentiation; potentiation, % at 10 µM; actives 0.036% (n = 360,000); AID 504651, 2011; in the data active = potentiation above about 30%; also: 0% is about no effect
# Target sequence (P21728 whole entry, looked up): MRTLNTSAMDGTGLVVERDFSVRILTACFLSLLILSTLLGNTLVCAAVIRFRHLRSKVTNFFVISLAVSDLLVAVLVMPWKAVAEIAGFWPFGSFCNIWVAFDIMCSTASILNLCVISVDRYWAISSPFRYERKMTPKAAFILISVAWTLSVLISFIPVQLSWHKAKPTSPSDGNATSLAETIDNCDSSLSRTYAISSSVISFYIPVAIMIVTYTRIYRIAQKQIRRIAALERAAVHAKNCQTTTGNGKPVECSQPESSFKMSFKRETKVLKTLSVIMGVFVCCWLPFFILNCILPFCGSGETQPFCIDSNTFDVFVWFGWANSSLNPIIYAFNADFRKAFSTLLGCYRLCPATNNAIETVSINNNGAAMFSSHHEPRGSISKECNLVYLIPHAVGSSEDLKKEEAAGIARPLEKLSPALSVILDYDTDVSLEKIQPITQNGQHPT
# D1 antag – Antagonist of Human D 1 Dopamine Receptor: qHTS; D(1A) dopamine receptor (Homo sapiens), P21728; HEK293 TREx D1 cells, calcium flux, dopamine EC80; hits give low values; activity change, negative = inhibition, % at 10 µM; actives 3.2% (n = 360,000); in the data active = activity change below about -30%; also: % is scaled to controls: 0 for no effect and ±100 for the full control effect
#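 Antagonism measured as reduced calcium response to an EC80 dopamine addition following 180 s compound pre-read; cells were inducible HEK293 Trex D1 plated overnight at 30 C, read kinetically at 1 cycle/sec.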
# D1 agonist – Allosteric Agonists of the Human D1 Dopamine Receptor: qHTS; D(1A) dopamine receptor (Homo sapiens), P21728; HEK293 T-REx D1 cells, calcium flux, agonist mode; activation, % at 2 µM; actives 1% (n = 360,000); AID 504660, 2011; in the data active = activation above about 30%; also: 0% is about no effect
#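 Tetracycline-induced HEK293 TREx D1 cells, force-coupled to calcium signalling, were dye-loaded with a no-wash calcium kit. Compound was pin-added after a 10 s baseline. Fluorescence was read kinetically at 1 cycle/s for 180 s, with calcium rises flagged as agonism.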
# Eya2 phos inh – qHTS Assay for Inhibitors of the Phosphatase Activity of Eya2. Protein phosphatase EYA2 (Homo sapiens), O00167. recombinant Eya2, OMFP fluorescence dephosphorylation (OMFP is methylfluorescein phosphate). Potency, µM (top dose mostly 76.9 µM), without a hit: at the top dose activity, negative = inhibition, actives largely listed as inhibitors. actives 0.006% (n = 330,000). AID 488837, 2010; also: potency is read from the fitted curve at half-maximal effect; % is scaled to controls: 0 for no effect and ±100 for the full control effect
#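 Eya2 (0.2 uM) preincubated 10 min at ambient with compound, then OMFP substrate added at 50 uM; 10 min reaction in 50 mM HEPES pH 7.5, 50 mM NaCl, 5 uM MgCl2, 0.05% BSA, 1 mM DTT. Fluorescence read at Ex 485/Em 525 nm.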
# Numbers without * were called inactive; ? = inconclusive; . = not tested or not shown; [ ] = remark or other dose. Unless noted, calls follow the shape of the dose curve; as a rule, active = well fitted inhibition curve with a large enough effect; inconclusive = small, poorly fitted or top-dose-only effect, or effect the other way; inactive = flat fitted curve, though single readings scatter.
SMILES,GALK inh,USP2a block,D1 potentiator,D1 antag,D1 agonist,Eya2 phos inh
O=C(CSc1nc(=O)[nH]c2c1CCCC2)NCc1ccccc1,.,.,-2,.,0,.
Cc1ccc(CN2C(=O)CSC2c2ccccc2F)cc1 (stereo not drawn),-1%,-5%,-2,-22,0,12%
Oc1c(CN2CCN(c3ccccc3)CC2)cc(Br)c2cccnc12,-2%,-9%,-3,-87*,0,-10%
COc1ccc(OCc2cc(C(=O)N3CCCCCC3)no2)c(Cl)c1,-1%,0%,-9,0,4,-18%
C=CCNc1sc(C(=O)c2ccc(C)cc2)c(N)c1C#N,-1%,1%,-3,-19,0,-25%
Cc1ccc(OC(=O)c2cccc(S(=O)(=O)N3CCN(C)CC3)c2)c(Br)c1,4%,1%,-10,-32*,6,3%
CCc1ccc(NC(=O)c2ccc(CN3CC(=O)N4CCCCC4C3=O)cc2)cc1 (stereo not drawn),.,.,-1,6,-1,.
O=C(Nc1cccc(-c2cn3ccccc3n2)c1)c1cc2ccccc2oc1=O,-4%,-2%,3,-35*,0,-13%
Cc1cc(OCc2cc(C(=O)NCc3csc(C(C)C)n3)no2)cc(C)c1Cl,-5%,1%,6,-41*,71*,-7%
O=C(CCc1nc(-c2cccs2)no1)Nc1cccc([N+](=O)[O-])c1,.,.,-2,-34*,15,.
Cn1c(=O)c2c(SCC(=O)NCc3ccco3)nc(-c3cccc(F)c3)nc2n(C)c1=O,.,.,1,7,0,.
COc1ccc(Cl)cc1NC(=O)CSc1nnc2[nH]c(=O)cc(-c3ccccc3)n12,.,.,1,.,-2,.
C#CCOCCOCCOCCNc1nc(N2CCN(C(=O)CCCCCCCCCCNC(=O)Cn3cc(C[C@@H](C)O)nn3)CC2)nc(N2CCN(C(=O)CCCCCCCCCCNC(=O)[C@H](CCCCN)n3cc(CCCC(=O)O)nn3)CC2)n1,.,-10%,-1,-1,9,-5%
CCOC(=O)c1cccc(NC(=O)CCc2nc(-c3ccc(C)cc3)no2)c1,7%,-7%,4,-22,31*,2%
Cc1cc(N2CCOCC2)ccc1/C=C\[N+](=O)[O-],.,-1%,-2,11,47*,-4%
COCCn1c(N2CCN(c3ccc(OC)cc3)CC2)nc2c1c(=O)n(C)c(=O)n2C,6%,-1%,-4,-16,8,-7%
CC(NC(=O)c1cccnc1)C(c1cccs1)N1CCN(C)CC1 (stereo not drawn),2%,0%,.,-39*,3,-1%
CCn1c2ccccc2c2cc(NC(=O)c3coc(=O)c(Br)c3)ccc21,-2%,?,-5,-32*,15,14%
CC(C)CNC(=O)c1cccc(NC(=O)CSc2ccc(Cl)cc2)c1,0%,-2%,-4,-12,7,7%
CN(C)c1ccc(CNC(=O)CCn2c(=O)c3cccn3c3ccc(F)cc32)cc1,.,.,-2,-30*,4,.
CCOc1ccc2nc(C)cc(Nc3ccccc3OCC)c2c1,.,.,-1,-49*,25,.
CCC(CC)C(=O)NC1CC(=O)N(c2ccc3c(c2)OCCO3)C1 (stereo not drawn),.,.,-5,.,3,.
Cc1cccc(C(=O)Nc2cccc(OCc3cc(=O)n4ccccc4n3)c2)c1,.,.,-6,-71*,-1,.
N#CC(C#N)=C1C=CC=CN1/C(=C\c1ccco1)C(=O)c1ccc(Cl)cc1,-3%,0%,-11,-52*,3,-5%
COc1ccccc1CNC(=O)CCCCn1c(=O)c2ccccc2n(Cc2ccccc2F)c1=O,.,.,2,-3,-1,.
SMILES,GALK inh,USP2a block,D1 potentiator,D1 antag,D1 agonist,Eya2 phos inh
CCN(CC)S(=O)(=O)c1ccc2c(c1)nc(CN(C)C(=O)Nc1ccc(C)c(F)c1)n2C,.,.,-1,-68*,1,.
CCc1cc(OCCN(C)C)ccc1Cl,2%,1%,-1,-6,3,-11%
CCO[C@@H]1OC(C(N)=O)=C[C@H](c2ccc3c(c2)OCO3)[C@H]1CCCO,2%,-1%,3,-34*,-5,-5%
Cn1c(C(=O)O)c(CC(=O)Nc2ccc(F)cc2F)c2ccccc21,2%,6%,-1,-50*,0,2%[15.4 µM]
Cc1ccc(C(=O)NNC(=S)NC(=O)c2ccc(Cl)cc2Cl)cc1,-1%,2%,2,4,154*,-18%
COc1ccc(NC(=O)C2CCC(CNS(=O)(=O)c3cccc4nsnc34)CC2)cc1OC (stereo not drawn),.,.,-3,3,0,.
Cc1cccc(N2C(=O)CN=C2Nc2nc(C)cc(C)n2)c1,0%,2%,-3,-32*,-2,-5%
Cc1cc(-n2ccnc(NCCc3ccc(S(N)(=O)=O)cc3)c2=O)ccc1Br,.,.,-2,-1,1,.
CCOc1ccc(NC(=O)c2cc(=O)c3ccc(C)c(C)c3o2)cc1,.,.,0,-28,-2,.
Cc1cc(Cl)ccc1OCC(=O)Nc1c(C(=O)c2ccccc2)oc2ccccc12,.,.,3,-10,1,.
CCN1CCN(c2ccc(NC(=O)c3cc(S(=O)(=O)N4CCCC4)ccc3Cl)cc2)CC1,.,0%,-13,-42*,3,11%
CCn1cc(Cl)c(C(=O)Nc2cccc(C(F)(F)F)c2)n1,2%,4%,0,-36*,1,-7%
Cc1ccc([C@@H]2C[C@H]3CN(Cc4cccc(Cl)c4)C(=O)[C@]34CCCN24)o1,0%,0%,0,15,1,17%
O=C(NCC(c1cccnc1)N1CCc2ccccc2C1)c1ccc(F)c(F)c1 (stereo not drawn),.,.,2,-4,1,.
Cc1c(N=C2SC(CC(=O)Nc3ccccc3)C(=O)N2CCN2CCOCC2)c(=O)n(-c2ccccc2)n1C (stereo not drawn),16%,-1%,-1,-51*,2,-8%
